This passage reports outcome results from PubChem BioAssay AID504546 (Broad Institute, 2011).

The assay is described as follows: ADP-Glo luciferase signal interference – biochemical, luminescence, cherry-picked samples, set 2, artefact control for CDK5 inhibitor project, dose response (AID 504546).

Structures are written as SMILES. Results filed as inconclusive are left out. Calls of active or inactive are those of the source.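 The calls were made as follows: active = every repeat run fits a falling-signal curve with half-maximal potency within ten times top tested dose; inconclusive = runs disagree, or flat moderate drop, or poor fit; inactive = every run inactive, including signal moving upward.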

Consider `COc1cc2c(ccc3c4cc(OC)c(OC)cc4c[n+](C)c23)cc1O`, for which the compound was called inactive.
For `NC(=O)c1c(Br)n(C2OC(CO)C(O)C2O)c2ncnc(N)c12` (stereo not drawn) the value was “inactive”; for `Nc1ccc(CC2=NCCN2)cc1`, “inactive”.
To `N#Cc1c(Br)n(C2OC(CO)C(O)C2O)c2ncnc(N)c12` (stereo not drawn) belongs “inactive”.
`N#Cc1cn(C2OC(CO)C(O)C2O)c2ncnc(N)c12` (stereo not drawn): the compound was called inactive.
Take `Nc1ncnc2c1ccn2[C@@H]1O[C@H](CO)[C@@H](O)[C@H]1O`: the outcome was inactive.
To `O=C1Nc2ccccc2/C1=C/c1cnc[nH]1` belongs “inactive”.
To `NC(=O)c1cn(C2OC(CO)C(O)C2O)c2ncnc(N)c12` (stereo not drawn) belongs “inactive”.
